The list is not random: actives were taken first. Their share in the collection is about 10%.
VP16 counter = inhibits Gal4-VP16 luciferase reporter, ROR gamma counter-screen; Drosophila S2 Gal4-VP16 UAS-luciferase, luminescence, 20 h; Potency, µM (titrated, usually from 53.6 µM), for inactives: top-dose activity, negative = inhibition, hits mostly inhibitors; actives 3.5% (n = 310,000); AID 2546;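 note: Gal4-VP16 expression switched on by copper sulfate through the metallothionein promoter; % is set by controls: 0 for no effect and ±100 for the full control effect; nearly all actives have a fitted effect of over 50% in size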
ELG1 DNA repair = blocks ELG1-dependent DNA repair in HEK293T cells. HEK293T ELG1-luciferase reporter, luminescence, 16 h; DNA damage induced by 5-fluorouridine. actives 2.3% (n = 330,000). Potency, µM (titrated, usually from 46.1 µM), inactives show at the top dose activity change, negative = inhibition, usual class: inhibitors. AID 504467; note: % is set by controls: 0 for no effect and ±100 for the full control effect; nearly all actives have a fitted effect of over 55% in size
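5-Fluorouridine DNA damage + compound/DMSO, 2,000 cells/well, 16 h, 37 °C/5% CO2. ONE-Glo, 30 min RT, luminescence. Readout = decrease in reporter signal.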
RORg inh = blocks mouse ROR gamma transcriptional activity; actives 5.4% (n = 310,000); Drosophila S2 Gal4-RORgamma UAS-luciferase reporter, 20 h; AID 2551; Potency, µM (series often up to 53.6 µM), without a hit: at the top dose activity change, negative = inhibition, hits mostly inhibitors; P51450; note: % is set by controls: 0 for no effect and ±100 for the full control effect; nearly all actives have a fitted effect of over 60% in size
Target sequence (P51450 whole entry, looked up, the tested form may be a part): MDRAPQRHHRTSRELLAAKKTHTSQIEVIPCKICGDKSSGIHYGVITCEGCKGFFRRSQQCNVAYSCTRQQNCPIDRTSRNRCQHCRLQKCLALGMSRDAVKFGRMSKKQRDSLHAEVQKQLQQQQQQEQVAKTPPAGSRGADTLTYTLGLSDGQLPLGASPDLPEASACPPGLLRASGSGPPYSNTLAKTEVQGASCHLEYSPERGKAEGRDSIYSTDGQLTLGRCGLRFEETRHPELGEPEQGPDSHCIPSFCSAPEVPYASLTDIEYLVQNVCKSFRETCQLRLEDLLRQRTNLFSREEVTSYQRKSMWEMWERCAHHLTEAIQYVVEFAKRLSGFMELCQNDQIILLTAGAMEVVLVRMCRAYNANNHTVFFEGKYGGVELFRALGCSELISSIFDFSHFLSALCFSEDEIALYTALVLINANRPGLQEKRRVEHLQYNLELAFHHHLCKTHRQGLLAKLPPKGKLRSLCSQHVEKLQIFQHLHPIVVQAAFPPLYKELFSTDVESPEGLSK
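Luciferase reporter read in Schneider cells carrying Gal4-RORγ (mouse) and UAS-Photinus luciferase; cells given compound 1 h before 700 uM copper sulfate induction, then incubated 20 h at ambient temperature.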
MCF10A rerep = induces DNA re-replication in MCF 10a normal breast cells. Potency, µM (titrated, usually from 46.1 µM), for inactives: at the top dose activity, positive = re-replication, hits mostly activators. MCF 10A DNA re-replication, Hoechst nuclear intensity, 48 h. actives 2.9% (n = 350,000); note: % of control where 0% means no effect; nearly all actives have a fitted effect of over 50% in size
SW480 rereplic = induces DNA re-replication in SW480 colon adenocarcinoma cells; SW480 DNA re-replication, Hoechst DNA content imaging, 48 h; Potency, µM (titrated, usually from 46.1 µM), for inactives: at the top dose re-replication activation, actives largely listed as activators; actives 1.8% (n = 340,000); AID 624297; note: % of control where 0% means no effect; nearly all actives have a fitted effect of over 55% in size
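Image-based DNA-content assay: after two days of treatment, nuclei were labelled with the DNA dye Hoechst and imaged, and hits were compounds raising the count of nuclei showing high fluorescence intensity.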
* hit, by the source's call; ? = inconclusive; . = not tested or not shown; [ ] = another dose, or the depositor's remark. Calls come from the whole dose curve; as a rule, active = well fitted curve in the direction sought with a large enough effect; inconclusive = small, poorly fitted or top-dose-only effect, or another doubt; inactive = no such curve, though single readings can be large; an effect the other way counts as inactive or inconclusive. Potency is the fitted concentration of half-maximal effect.

SMILES	VP16 counter	ELG1 DNA repair	RORg inh	MCF10A rerep	SW480 rereplic
COCCn1c(SCC(=O)c2c[nH]c3ccccc23)nnc1-c1ccncc1	-1%	0%	6%[10 µM]	1%	-2%
O=c1sc2ccccc2c(N2CCOCC2)c1[N+](=O)[O-]	-8%	2%	-21%	1%	-4%
CCCN1CCc2c(sc3nc(SC)n(-c4ccccc4)c(=O)c23)C1	3%	?	8%	18µM*	?
CN(C)C(CNC(=O)c1ccc(S(=O)(=O)Nc2ccccc2)cc1)c1ccco1 (configuration not stated)	.	-4%	.	?	2%
Cn1cnc2c1c(=O)n(Cc1cccc(Cl)c1)c(=O)n2C	0%	0%	2%	0%	-2%
CN(Cc1cccs1)C(=O)Cn1cnc2cc([N+](=O)[O-])ccc2c1=O	-4%	1%	-9%	0.82µM*	-13%
CC1CN(C(=O)C2CC2)C(C)CN1C(=O)C1CC1 (configuration not stated)	?	15%	-9%	-3%	-6%
Cc1ccc(OCCN2C(=O)c3ccccc3C2=O)cc1	?	?	13%	5%	1%
Cn1c(-c2c(N)n(CCc3ccccc3)c3nc4ccccc4nc23)nc2ccccc21	13µM*	9.2µM*	?	?	8.2µM*
S=C(NCc1cccs1)Nc1cccc(Cl)c1Cl	8.9µM*	6%	10µM*	15%	-3%
O=C(CC1CCCC1)NCCS(=O)(=O)N1CCN(c2ccccc2F)CC1	.	-21%	.	-1%	-6%
COc1ccc(CCn2c(=N)c(C(=O)NCC3CCCO3)cc3c(=O)n4ccccc4nc32)cc1 (configuration not stated)	-10%	?	13%	17%	10%
C[C@H](CO)N1C[C@H](C)[C@@H](CN(C)C(=O)Nc2ccccc2)Oc2ccc(NC(=O)c3ccncc3)cc2C1=O	.	16%	.	-3%	-14%
O=C(O)CCS(=O)(=O)c1cccc2cccnc12	6%	12%	-22%	2%	19%
CCCCC/C=C\C[C@@H](O)/C=C/C=C/C=C\[C@@H](O)CCCC(=O)O	-4%[10 µM]	.	11%[10 µM]	.	.
COc1cccc(N(CC(=O)N2CCOCC2)S(C)(=O)=O)c1	7%	5%	-9%	16%	1%
COC(=O)c1cn(-c2ccccc2)nc1-c1ccc(OC)cc1	-16%	26µM*	36%	6%	-8%
OCCNc1nc(Nc2ccc(O)cc2)nc2ccccc12	-7%	-2%	6%	5%	11%
N#C/C(C(=O)NCCc1ccccc1)=C1/N=C(NC(=O)c2cccs2)c2ccccc21	-15%	?	-14%	8.2µM*	-41%
O=C(Cc1cccs1)NCCS(=O)(=O)N1CCN(c2ccccc2F)CC1	.	-14%	.	16µM*	23µM*
CCc1nnc(NC(=O)c2ncc(Cl)c(Cl)c2Cl)s1	4µM*	14%	3.2µM*	22%	-1%
COc1ccccc1/C=C/c1nc2ccc(OC(C)=O)cc2c(=O)o1	?	-1%	?	0%	0%[9.22 µM]
Cc1cc(Nc2ccc3ccccc3c2)n2ncnc2n1	?	?	6.3µM*	?	11%
O=C(NCCS(=O)(=O)N1CCN(c2ccccc2F)CC1)c1ccc(F)c(F)c1	.	18%	.	11%	-10%
COC(=O)C(Cc1ccccc1)NC(=O)CC(C)CC(=O)Nc1ccc(C)cc1 (configuration not stated)	-5%	-7%	?	5%	-24%
SMILES	VP16 counter	ELG1 DNA repair	RORg inh	MCF10A rerep	SW480 rereplic
O=C(CCl)NCc1cc(-c2ccc(Cl)cc2)no1	-7%	?	?	?	?
S=c1[nH]nc(-c2cccc(Cl)c2)n1/N=C/c1ccc(-c2ccccc2Br)o1	-9%	?	0.79µM*	12%	-4%
COc1ccc(N(C(=O)CCl)C(C(=O)NC2CCCCC2)c2cccnc2)cc1 (configuration not stated)	-13%	21µM*	?	18µM*	?
COc1ccc2nc(Nc3nc(C)c(C(C)=O)s3)sc2c1	-3%	?	-3%	?	16µM*
COc1ccc(-c2cc(-c3nnc(COC(=O)CC4CC5CCC4C5)o3)c3ccccc3n2)cc1OC (configuration not stated)	7%	18µM*	-4%	?	2.6µM*
OC(CCN1CC2CCC(CC2)C1)(Cc1ccccc1)c1ccco1 (configuration not stated)	.	.	.	21%	-3%
CCOc1ccccc1N(CC(=O)NC(C)(C)C)C(=O)CCC(=O)Nc1nccs1	-11%	2%	23%	4%	?
CC(=O)c1ccc(S(=O)(=O)N(C)CC(=O)Nc2cccc(S(=O)(=O)N3CCCC3)c2)cc1	.	.	.	18%	18%
COc1ccc(OC)c2sc(N(CCCN(C)C)C(=O)CCS(=O)(=O)c3ccccc3)nc12	.	?	.	5.8µM*	?
CC(C)(C)c1ccc(COn2ccnc2)cc1	1%[10 µM]	5%	16%	7%	-136%
COc1ccccc1C(=O)OCC(=O)Nc1cccc(S(=O)(=O)N2CCCC2)c1	.	-28%	.	13%	-2%
COc1ccc(/C=C/c2c([N+](=O)[O-])c(=O)n(C)c(=O)n2C)cc1O	-9%	?	-12%	4%	?
COCCNC(=O)C(OC(=O)c1ccco1)c1ccccc1F (configuration not stated)	-6%	3%	-35%	-2%	-2%
O=C(Nc1nc2nc(-c3ccccc3)cc(-c3ccccc3)n2n1)c1ccco1	?	8.2µM*	-35%	-2%	0%
CC(C)(C)c1ccc(-c2cc(-c3ccccc3O)[nH]n2)cc1	7.1µM*	?	?	9.2µM*	?
Cc1ccc(-c2nc3c(c(=O)c4ccccc4n3C)c(=O)n2Cc2ccco2)cc1	-8%	-21%	-7%	2%	18µM*
CCOC(=O)c1ccc(NC(=S)N2CCSC2c2ccc(OC)cc2)cc1 (configuration not stated)	?	13%	?	11%	6%
COc1ccc(NC(=S)Nc2cnc3ccccc3c2)c(OC)c1	-8%	?	11µM*	-3%	-29%
Cc1cc(C)c(NC(=S)NCCCSC2CCCCC2)c(C)c1	?	?	2µM*	?	11%
O=C(NC(=S)NCc1ccco1)c1ccccc1	3%	4%	13%	-14%	-19%
NC(=O)Nc1nc2ccccc2[nH]1	2%	.	2%	.	.
COc1ccc(NC(=O)COC(=O)C2CC2)cc1S(=O)(=O)N1CCCCC1	.	11%	.	0%	-1%
C(=N\NC1=Nc2cccc3cccc1c23)/c1ccccn1	.	?	0.04µM*	?	14%
